# Laboratory results taken from PubChem BioAssay AID583 (Sanford-Burnham Center for Chemical Genomics, 2007).
# Where “and” joins values, the source holds several entries; their conditions need not be identical. Equal values may be shown once. In all, about 140,000 compounds went through this assay and about 80 (0.06%) were called active. Rule as the data show it: active = displacement above about 50%; inactive = the rest. Only a selection was taken, and actives are over-represented in it overall. A structure can be active in one record and inactive in another.
# Target: Heat shock 70 kDa protein 1A (Homo sapiens) (UniProt P0DMV8)
# Assay: small molecules displacing fluorescent ligand from Hsp70 – biochemical, fluorescence polarization, primary screen (AID 583);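 also: plate controls were vehicle for no effect and reference ligand for full effect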
# Conditions: Hsp70 fluorescence polarization probe displacement, mP; at 20 µM; stronger effect = higher value
# Chain of Heat shock 70 kDa protein 1A (Homo sapiens) (P0DMV8 whole entry, looked up): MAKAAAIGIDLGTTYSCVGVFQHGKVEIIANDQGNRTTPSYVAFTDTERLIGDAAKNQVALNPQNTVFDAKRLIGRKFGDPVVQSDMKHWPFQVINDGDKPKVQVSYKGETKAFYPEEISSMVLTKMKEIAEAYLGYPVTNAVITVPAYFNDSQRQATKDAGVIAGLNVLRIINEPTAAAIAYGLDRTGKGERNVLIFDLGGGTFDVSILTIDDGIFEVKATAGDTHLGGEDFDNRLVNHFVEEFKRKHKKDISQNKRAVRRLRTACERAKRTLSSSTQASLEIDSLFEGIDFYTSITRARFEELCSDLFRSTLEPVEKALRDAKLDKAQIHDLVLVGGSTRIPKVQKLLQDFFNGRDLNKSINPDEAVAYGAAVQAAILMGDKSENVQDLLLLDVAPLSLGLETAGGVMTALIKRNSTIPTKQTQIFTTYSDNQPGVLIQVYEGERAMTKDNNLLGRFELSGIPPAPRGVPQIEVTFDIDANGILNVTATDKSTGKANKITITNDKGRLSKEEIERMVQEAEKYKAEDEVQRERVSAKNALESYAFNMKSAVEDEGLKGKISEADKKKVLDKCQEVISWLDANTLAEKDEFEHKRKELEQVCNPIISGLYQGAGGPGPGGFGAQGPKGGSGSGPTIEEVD
row,Compound,displacement
1,Cc1ccc(C)n1-c1ccc(SCC(=O)O)cc1,100% (active)
2,O=C(Nc1ccc2nc(-c3cccs3)c(-c3cccs3)nc2c1)NC1CC1,2.3% (inactive)
3,Cc1cc(N)ccc1-n1c(C)ccc1C,-2.7% (inactive)
4,N#Cc1c(NC(=O)CCN2C(=O)c3ccccc3C2=O)sc2c1CCCC2,72.6% (active)
5,CC(C)(C)NC(=O)CN1CCC(O)(c2ccc3c(c2)OCO3)CC1,5.2% (inactive)
6,CCc1ccc(N2C(=O)/C(=C/c3ccc(I)o3)C(=O)NC2=S)cc1,84.7% (active)
7,COc1ccc(C2c3c(oc4ccccc4c3=O)C(=O)N2CC2CCCO2)cc1 (stereo not given),-2.4% (inactive)
8,Cc1nc(=O)c(-c2ccccc2)c(C)n1-c1ccccc1C(=O)O,6.5% (inactive)
9,O=C1NC(=S)N/C1=C\c1ccc(-c2cccc([N+](=O)[O-])c2)o1,0.3% (inactive)
10,CC(C)OC(=O)c1c(NC(=O)c2cccnc2)sc2c1CCCCC2,80.1% (active)
11,Cc1nc(=O)c(-c2ccccc2)c(C)n1-c1ccc(C(=O)O)c(O)c1,0.2% (inactive)
12,O=C1NN(c2ccc(Cl)cc2)C(=O)/C1=C\c1ccc(-c2cccc(C(=O)O)c2)o1,16.5% (inactive)
13,N#Cc1cc2c(nc1SCc1ccc(Br)cc1)CCCC2,-3.8% (inactive)
14,COc1ccc(Cn2c3nc4ccccc4nc3c3c(=O)n(Cc4ccco4)cnc32)cc1,-6% (inactive)
15,COc1cccc(C(=O)NC2CC3CCCC(C2)N3CC(=O)Nc2ccc(N(C)C)cc2)c1 (stereo not given),2.7% (inactive)
16,CC1(C)OC(=O)C(=Cc2ccc(-c3ccc(Cl)cc3Cl)o2)C(=O)O1,-3.2% (inactive)
17,Cc1ccc(NC(=O)c2ccccc2NC(=O)Cc2cccs2)cc1C,3.6% (inactive)
18,Cc1c(C(=O)O)cccc1-n1c(C)ccc1C,51.1% (active)
19,O=C1NC(=O)/C(=C/c2c(F)cccc2Cl)S1,4.2% (inactive)
20,COc1ccc(-c2cc(C(F)(F)F)nc(-n3cc(Br)cn3)n2)cc1,-0.2% (inactive)
21,O=C1NN(c2ccc(F)c(Cl)c2)C(=O)/C1=C\c1ccc(-c2cccc(C(=O)O)c2)o1,5.7% (inactive)
22,O=C(Nc1cccc2nsnc12)c1ccc(Cl)cc1Cl,3.7% (inactive)
23,COc1ccc(CNC(=O)c2c(Cl)cccc2Cl)cc1,5.5% (inactive)
24,CCOC(=O)c1[nH]cnc1C(=O)Nc1ccccn1,-29.4% (inactive) and -2.5% (inactive)

row,Compound,displacement
1,COc1ccc(N2C(=O)NC(=O)/C(=C\c3cccc(OC)c3OC)C2=O)cc1,-4.3% (inactive)
2,Oc1c(Cl)cc(Cl)cc1Sc1cc(Cl)cc(Cl)c1O,7.6% (inactive)
3,CN(C)c1ccc(/C=C2/SC(N=Nc3c(O)[nH]c4ccccc34)=NC2=O)cc1,17.1% (inactive)
4,O=c1[nH]c(=S)n(-c2cccc(Cl)c2)c(O)c1/C=C1/C=CC=N1,10% (inactive)
5,O=C1C2CC=C(c3ccccc3)CC2C(=O)N1c1ccc(Br)cc1 (stereo not given),60.4% (active)
6,CC1=C(C(=O)Nc2ccccn2)C(c2cccnc2)n2nnnc2N1 (stereo not given),1.5% (inactive)
7,O=c1nc(/C=C/c2cc([N+](=O)[O-])ccc2Cl)cc(C(F)(F)F)[nH]1,3.5% (inactive)
8,O=C1c2ccccc2C(=O)N1c1ccc2c(c1)C(=O)N(c1ccccc1)C2=O,4.1% (inactive)
9,N#C/C(=C\c1ccc(-c2ccc(C(=O)O)cc2)o1)C(=O)NCc1ccco1,-4.4% (inactive)
10,COC(=O)c1ccc(/C=C2\SC(=S)N(C(Cc3ccccc3)C(=O)O)C2=O)cc1 (stereo not given),-0.2% (inactive)
11,COc1ccc(C(=O)Nc2ccc(S(=O)(=O)NC(C)=O)cc2)cc1[N+](=O)[O-],3.6% (inactive)
12,CCOc1ccc(N2C(=O)/C(=C/c3ccc(OCc4cccc(C(=O)O)c4)cc3)C(=O)NC2=S)cc1,5.7% (inactive)
13,Cc1cc(C(=O)O)ccc1-n1c(C)ccc1C,61.3% (active) and 37.4% (inactive)
14,COc1ccc(CC(=O)c2cc(OC)c(OC)cc2CC(=O)O)cc1OC,-0.7% (inactive)
15,CCOc1cc(C2Nc3ccc4ccccc4c3C3=C2CC(C)(C)CC3=O)ccc1O (stereo not given),2.3% (inactive)
16,Cc1ccc(C)n1-c1ccc(Cl)c(C(=O)O)c1,83.5% (active)
17,Cc1ccc(-c2ccccc2)n1-c1ccc(Cl)c(C(=O)O)c1,-4% (inactive)
18,CCOC(=O)c1c(NC(=O)c2cccnc2)sc2c1CCCC2,6.4% (inactive)
19,CCOC(=O)c1sc2ncc([N+](=O)[O-])c(NC)c2c1N,-5.6% (inactive)
20,Cn1c(CN2CCCCC2)nc2cc(NC(=O)c3ccccc3)ccc21,1.9% (inactive)
21,CCOC(=O)C(=O)Nc1ccc(F)cc1,5.5% (inactive)
22,CCOc1ccc(N2C(=O)NC(=O)/C(=C\c3ccc(I)o3)C2=O)cc1,0.7% (inactive)
23,COc1ccc(Cn2c(C)nc3c(c2=O)c2nc4ccccc4nc2n3Cc2ccco2)cc1,69.5% (active)
24,O=C1N/C(=N/N=C/c2ccccc2)SC1Cc1ccccc1Cl (stereo not given),-1.4% (inactive)

row,Compound,displacement
1,Cc1nn(-c2ccc(F)cc2)c(C)c1NS(=O)(=O)c1ccc(Cl)cc1,1% (inactive)
2,O=C(Nc1ccccc1)c1ccccc1C(=O)N1CCCCC1,4.4% (inactive)
3,O=C(O)C1Nc2c(C(=O)N3CCOCC3)cccc2C2C=CCC12 (stereo not given),17.9% (inactive)
4,CC1=NN(c2cccc(C(=O)O)c2)C(=O)/C1=C\c1ccco1,6.9% (inactive)
5,CCOc1ccc(N2C(=O)/C(=C/c3ccc(I)o3)C(=O)NC2=S)cc1,96.7% (active)
6,CCN(CC)c1nc(C)cc(COC)c1C#N,2.1% (inactive)
7,COC(=O)c1cc(C#N)c(SCc2ccccc2)nc1C,-5% (inactive)
8,O=C(CCn1nnc2ccccc2c1=O)NCC1CCC(C(=O)O)CC1 (stereo not given),2% (inactive)
9,Nc1ccc(S(=O)(=O)O)c2cccc(O)c12,34.1% (inactive) and 73.7% (active)
10,Cc1ccc(C(=O)O/N=C(\N)c2ccccn2)cc1,0.2% (inactive)
11,O=C(CN(Cc1ccco1)C(=O)CNS(=O)(=O)c1ccccc1)NC1CCCCC1,5.9% (inactive)
12,Cc1c(NC(=O)c2ccccc2[N+](=O)[O-])cccc1-c1nc2cc(Cl)ccc2o1,60.1% (active)
13,Cc1cccc(OCC(=O)N2CCN(C(=O)c3cccs3)CC2)c1,-2.2% (inactive)
14,Cc1cc(Cl)c2cc(C(=O)O)ccc2n1,2.8% (inactive)
15,Cc1ccc(C)n1-c1ccc(Br)cc1C(=O)O,7.4% (inactive)
16,Cc1ccc(NC(=O)CSc2nnc(-c3ccccc3Br)o2)cc1C,-2.9% (inactive)
17,CC(=NCCCn1ccnc1)c1c(-c2ccccc2)[nH]n(-c2nc3ccccc3s2)c1=O,0.5% (inactive)
18,Cc1ccc(C)n1-c1ccc(C(=O)O)c(O)c1,98.5% (active)
19,CC(C)c1ccc(NC(=O)C(c2ccc3c(c2)OCO3)N2CCC3(CC2)OCCO3)cc1 (stereo not given),-2.7% (inactive)
20,O=C(Cn1nc(C(=O)O)c2ccccc2c1=O)NCC1CCCO1 (stereo not given),-0.7% (inactive)
21,O=C(O)CCCCCN1C(=O)/C(=C2/C(=O)N(CC(=O)O)c3ccccc32)SC1=S,5.6% (inactive)
22,N#Cc1cccc(-n2c(-c3ccccc3)nnc2-c2ccccc2)c1C#N,-2.8% (inactive)
23,Cc1ccc(C)n1-c1cc(C(=O)O)ccc1O,27% (inactive)
24,O=C(O)CCCCCCCCCCN1C(=O)/C(=C/c2cccc(Br)c2)SC1=S,56.6% (active)

row,Compound,displacement
1,O=[N+]([O-])c1ccc(O)c(-c2cc(C(F)(F)F)nc(-c3ccccc3)n2)c1,4.6% (inactive)
2,O=C1NC(=S)N(c2ccccc2F)C(=O)/C1=C/c1ccc(I)o1,81.7% (active)
3,Cc1c(C#N)c2nc3ccccc3n2c(=O)/c1=C/c1sc2ccccc2c1O,2.1% (inactive)
4,COc1ccc2[nH]c(=O)c(CN(C(=O)c3ccco3)C3CCCCC3)cc2c1,-0.4% (inactive)
5,S=c1[nH]nc(-c2cccc(Cl)c2)n1-c1ccccc1,4% (inactive)
6,Cc1ccc(N2C(=O)NC(=O)/C(=C\c3ccc(I)o3)C2=O)cc1,6.1% (inactive)
7,NC1=NC(=O)/C(=C\c2ccc(-c3ccc([N+](=O)[O-])cc3)o2)S1,-5.8% (inactive)
8,Oc1[nH]c2ccccc2c1N=Nc1nc(-c2ccccc2)c2cc(Br)ccc2n1,-0.1% (inactive)
9,O=C(NC1CC1)C1CCCN(C(=O)Nc2ccc(F)cc2)C1 (stereo not given),-7.5% (inactive)
10,Cc1c(C(=O)O)cccc1-n1c(=O)c2cc3c(=O)n(-c4cccc(C(=O)O)c4C)c(=O)c3cc2c1=O,-1.1% (inactive)
11,Cc1ccc(C)n1-c1ccc(OCC(=O)O)cc1,62.2% (active)
12,CCN1C(=O)/C(=C2\SC(=O)N(Cc3ccccc3)C2=O)c2ccccc21,-2.9% (inactive)
13,CCN1C(=O)/C(=C\c2ccc(OCc3ccccc3Cl)cc2)SC1=S,-2.5% (inactive)
14,O=C(O)C1Nc2c(C(=O)N3CCCC3)cccc2C2C=CCC12 (stereo not given),11.2% (inactive)
15,Cc1ccc(C)n1-c1ccc(C(=O)O)c(Cl)c1,33.7% (inactive)
16,CN(c1ccc(C(=O)NC2CC2)cc1)S(=O)(=O)c1ccccc1,0.5% (inactive)
17,NC(=O)c1c(NC(=O)CCN2C(=O)c3ccccc3C2=O)sc2c1CCC2,-3.3% (inactive)
18,O=C(Nc1ccc(N2CCOCC2)cc1)Nc1ccc2nc(-c3ccco3)c(-c3ccco3)nc2c1,1.1% (inactive)
19,CCOC(=O)c1c(C)nc(C)nc1NC(=O)c1ccccc1,85.3% (active)
20,CCOC(=O)c1c(C)nc(-c2ccccc2)nc1NC(C)=O,0.2% (inactive) and 7.4% (inactive)
21,O=C(O)c1ccc(CN2CCOCC2)cc1,0% (inactive)
22,Cc1ccc(/C(N)=N/OC(=O)c2ccc(Br)cc2)cc1,1.1% (inactive)
23,O=C(c1ccc(N2CCN(C(=O)c3ccccc3)CC2)cc1)c1cccc(F)c1,-1.2% (inactive)
